In PubChem BioAssay:
Activity calls are given as the source filed them. Unless noted, no rule for the calls is given here.

Legend:
[1] = HepG2 liver cancer cell viability effects, profiling panel, resazurin fluorescence, 24 h, PK04 Diversity Set (AID 1172); settings: higher = more signal
[2] = basal S. cerevisiae growth modulation, no modifier, primary screen, OD600, strain BY4716, 24 h, basal condition (AID 1173); settings: OD600, 24 h, higher = more signal, called active from +8 up or from −8 down
[3] = MM1S myeloma cell viability, profiling panel, resazurin fluorescence, basal, 24 h, PK04 Diversity Set (AID 1174); settings: higher = more signal, called active from +8 up or from −8 down;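 also: MM1S multiple myeloma cell line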
[4] = target: Dihydroorotate dehydrogenase (quinone), mitochondrial (Plasmodium falciparum (isolate 3D7)) (UniProt Q08210); experiment: PfDHODH enzyme inhibitors, primary screen, biochemical, C-terminal His tag, absorbance 600 nm (AID 1175); settings: DCIP absorbance 600 nm, higher = more signal, called active from +8 up or from −8 down;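 also: recombinant parasite enzyme with a five histidine tag at its C terminus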
Dihydroorotate dehydrogenase (quinone), mitochondrial (Plasmodium falciparum (isolate 3D7)), sequence (Q08210 whole entry, looked up): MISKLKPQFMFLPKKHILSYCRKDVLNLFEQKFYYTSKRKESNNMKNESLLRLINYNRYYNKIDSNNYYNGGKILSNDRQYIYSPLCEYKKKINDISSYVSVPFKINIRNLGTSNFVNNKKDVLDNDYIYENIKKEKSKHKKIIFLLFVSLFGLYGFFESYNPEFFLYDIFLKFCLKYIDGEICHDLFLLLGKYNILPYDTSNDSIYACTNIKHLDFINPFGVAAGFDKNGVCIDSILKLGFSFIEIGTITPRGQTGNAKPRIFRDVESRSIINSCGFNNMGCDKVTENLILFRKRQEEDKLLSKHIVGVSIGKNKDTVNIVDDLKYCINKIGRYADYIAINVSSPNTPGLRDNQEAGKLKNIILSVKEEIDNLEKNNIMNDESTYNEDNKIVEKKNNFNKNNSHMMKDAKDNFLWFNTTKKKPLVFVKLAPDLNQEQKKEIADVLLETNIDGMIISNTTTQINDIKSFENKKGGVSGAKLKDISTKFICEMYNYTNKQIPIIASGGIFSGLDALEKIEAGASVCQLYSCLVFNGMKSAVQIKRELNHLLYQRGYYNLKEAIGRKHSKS

[5] = P. aeruginosa biofilm formation inhibitors, primary screen, strain PAO1, LB-PBS medium, absorbance 600 nm (AID 1176); settings: P. aeruginosa PAO1 growth/biofilm, A600, 12 h; higher = more signal
[6] = S. cerevisiae RM11-1a growth modifiers, primary screen, strain RM11-1a, OD600, basal, 24 h (AID 1177); settings: OD600, 24 h, higher = more signal, called active from +8 up or from −8 down;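 also: cultures grown under basal conditions with no added stressor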
[7] = E. coli acrAB mutant growth effects, primary screen, E. coli filamentation inducers, strain DRC39, OD650, 24 h (AID 1178); settings: higher = more signal, called active from +8 up or from −8 down;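 also: growth measured as culture turbidity by optical density at 650 nm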
[8] = E. coli acrAB mutant growth effects, primary screen, E. coli filamentation inducers, strain DRC39, OD650, 48 h (AID 1179);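 also: screen aims at cell division blockers that make cells filament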; settings: E. coli DRC39 delta-acrAB growth, higher = more signal, called active from +8 up or from −8 down
[9] = RPMI8226 myeloma cell viability, profiling panel, resazurin fluorescence, basal, 24 h, PK04 Diversity Set (AID 1180); settings: higher = more signal;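 also: RPMI8826 multiple myeloma cell line at 5000 cells per well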
[10] = target: E3 ubiquitin-protein ligase XIAP (Homo sapiens) (UniProt P98170); experiment: XIAP binders, primary screen, biophysical, small-molecule microarray, fluorescence 635 nm (AID 1181); settings: small-molecule microarray binding, higher = more signal;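 also: score merges 667 nm emission and signal to noise over triplicate slides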
E3 ubiquitin-protein ligase XIAP (Homo sapiens), sequence (P98170 whole entry, looked up): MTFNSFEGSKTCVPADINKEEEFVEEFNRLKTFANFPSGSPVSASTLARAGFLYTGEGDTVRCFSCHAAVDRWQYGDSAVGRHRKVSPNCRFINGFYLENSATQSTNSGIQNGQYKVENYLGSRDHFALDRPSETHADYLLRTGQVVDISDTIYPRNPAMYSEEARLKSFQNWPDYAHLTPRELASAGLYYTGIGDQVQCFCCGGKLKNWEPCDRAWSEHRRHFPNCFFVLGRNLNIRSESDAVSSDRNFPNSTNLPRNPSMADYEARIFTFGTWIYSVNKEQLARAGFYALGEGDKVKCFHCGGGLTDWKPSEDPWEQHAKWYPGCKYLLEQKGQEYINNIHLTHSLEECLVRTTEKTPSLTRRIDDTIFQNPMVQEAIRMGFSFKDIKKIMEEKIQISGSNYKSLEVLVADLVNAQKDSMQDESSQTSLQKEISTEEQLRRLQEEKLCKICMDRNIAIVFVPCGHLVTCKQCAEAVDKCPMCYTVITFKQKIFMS

[11] = tested on: XIP peptide (Xip251-270) binding; experiment: small-molecule binders of XIP peptide, primary screen, biochemical, small-molecule microarray, fluorescence 635/667 nm, 0.1 µg/mL protein (AID 1182); settings: fluorescent protein binding, 635 nm, higher = more signal, called active from +8 up or from −8 down
[12] = tested on: XIP peptide (Xip251-270); experiment: small-molecule binders of XIP peptide, primary screen, biochemical, small-molecule microarray, fluorescence 635/667 nm, 0.5 µg/mL protein (AID 1183); settings: small-molecule microarray binding, fluorescence 635 nm; higher = more signal
[13] = Plasmodium falciparum growth inhibition, primary screen, strain 3D7, DAPI fluorescence, 100 nL (AID 1184);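 also: parasites grown inside human red blood cells in medium with human serum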; settings: P. falciparum 3D7 growth, 3 d, higher = more signal
[14] = target: Homeobox protein Hox-A13 (Mus musculus) (UniProt Q62424); experiment: inhibitors of HoxA13-DNA binding, primary screen, biochemical, fluorescence polarization, labeled oligonucleotide (AID 1185); settings: 15 min, higher = more signal, called active from +8 up or from −8 down
Homeobox protein Hox-A13 (Mus musculus), sequence (Q62424 whole entry, looked up): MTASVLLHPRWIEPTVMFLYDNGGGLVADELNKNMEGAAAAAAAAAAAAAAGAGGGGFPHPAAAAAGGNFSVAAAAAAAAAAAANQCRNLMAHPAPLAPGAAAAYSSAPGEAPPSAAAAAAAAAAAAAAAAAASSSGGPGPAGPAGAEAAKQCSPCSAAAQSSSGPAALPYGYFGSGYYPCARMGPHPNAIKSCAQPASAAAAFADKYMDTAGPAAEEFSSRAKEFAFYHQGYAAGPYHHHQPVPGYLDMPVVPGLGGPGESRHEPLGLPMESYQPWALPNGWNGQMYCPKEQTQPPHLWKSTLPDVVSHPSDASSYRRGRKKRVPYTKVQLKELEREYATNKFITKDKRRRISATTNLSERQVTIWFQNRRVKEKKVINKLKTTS

[15] = inhibitors of hydroxyurea-induced Chk1 phosphorylation, primary screen, imaging, HeLa, phospho-Chk1 antibody, percent positive cells (AID 1186); settings: hydroxyurea-induced phospho-Chk1 immunofluorescence imaging, higher = more signal
[16] = inhibitors of hydroxyurea-induced Chk1 phosphorylation, primary screen, imaging, HeLa, phospho-Chk1 nuclear intensity (AID 1187); settings: hydroxyurea-induced phospho-Chk1 immunofluorescence imaging, higher = more signal

| Compound | z-score [1] | z-score [2] | z-score [3] | composite z-score [4] | z-score [5] | z-score [6] | z-score [7] | z-score [8] | z-score [9] | composite z-score [10] | composite z-score [11] | composite z-score [12] | z-score [13] | z-score [14] | z-score [15] | z-score [16] |
| --- | --- | --- | --- | --- | --- | --- | --- | --- | --- | --- | --- | --- | --- | --- | --- | --- |
| CN1C=C(C(=O)OCCS(C)(=O)=O)C(C(=O)OCCS(C)(=O)=O)=CC(CCCO)=CC1C1CC1 (centres undefined) | 0.427 | -2.11 (inactive) | -0.16 (inactive) | -1.23 (inactive) | -0.353 (inactive) | -0.558 (inactive) | 1.38 (inactive) | 1.29 (inactive) | 0.0101 | -0.366 | 1.7 (inactive) | 0.01 | -0.766 | -5.26 (inactive) | -1.31 (inactive) | -0.118 (inactive) |
| COC(=O)c1ccc(OC)c(/C=C\CC(OC(C)=O)c2ccccc2)c1 (centres undefined) | 0.0209 | -1.17 (inactive) | -0.345 (inactive) | -3.79 (inactive) | -0.351 (inactive) | -0.639 (inactive) | 0.0847 (inactive) | -0.396 (inactive) | -1.1 | 0.0131 | 0.322 (inactive) | 0.501 | 0.0859 | -2.35 (inactive) | 0.237 (inactive) | 0.328 (inactive) |
| CCOC(=O)C1=CCC(c2ccc(C#N)cc2)N(S(=O)(=O)c2ccc(C)cc2)C1 (centres undefined) | -0.688 | 0.916 (inactive) | -1.35 (inactive) | -0.496 (inactive) | 0.654 (inactive) | 0.906 (inactive) | -0.445 (inactive) | 0.435 (inactive) | -1.94 | -0.187 | 1.79 (inactive) | 0.766 | -1.33 | -3.74 (inactive) | -0.308 (inactive) | -1.22 (inactive) |
| C=C(COC)/C(=C/C[C@H](OC(=O)c1ccncc1)c1cccc(OCCO)c1)c1cc(C(=O)OC)ccc1OC | 0.13 | -0.0964 (inactive) | 0.544 (inactive) | -2.67 (inactive) | -0.21 (inactive) | -0.42 (inactive) | 0.629 (inactive) | 0.237 (inactive) | 0.406 | -0.102 | 1.46 (inactive) | 0.153 | -2.96 | -4.05 (inactive) | -0.681 (inactive) | -0.764 (inactive) |
| CC(C)NC(=O)[C@@]1(Cc2ccccc2I)c2ccccc2C(=O)N(Cc2ccccc2)[C@H]1c1ccc(CO)cc1 | 0.255 | -0.659 (inactive) | -0.329 (inactive) | 0.799 (inactive) | 0.972 (inactive) | -0.0378 (inactive) | -0.24 (inactive) | -0.324 (inactive) | -0.211 | -0.0023 | 0.257 (inactive) | 0.784 | -1.22 | -4.87 (inactive) | -0.303 (inactive) | -0.346 (inactive) |
| COCCCNC(=O)[C@@]1(C)c2ccccc2C(=O)N(Cc2cc(C(F)(F)F)cc(C(F)(F)F)c2)[C@H]1c1ccc(CO)cc1 | -0.063 | -0.0384 (inactive) | 0.186 (inactive) | 1.03 (inactive) | 0.127 (inactive) | 0.429 (inactive) | 0.534 (inactive) | 1.3 (inactive) | 0.394 | -0.204 | 0.707 (inactive) | 0.875 | -0.577 | -3.6 (inactive) | -0.385 (inactive) | 0.0021 (inactive) |
| CCCC[C@H]1OB(O)C[C@H]2C1=C(C)C[C@H]1C(=O)N(Cc3ccccc3)C(=O)[C@H]12 | 0.589 | -5.14 (inactive) | 0.355 (inactive) | -0.231 (inactive) | 0.0481 (inactive) | -0.621 (inactive) | 1.68 (inactive) | 0.452 (inactive) | 0.156 | -0.0627 | 0.0643 (inactive) | 0.911 | 0.508 | -7.36 (inactive) | -0.128 (inactive) | -0.379 (inactive) |
| Cc1ccc(F)cc1S(=O)(=O)N[C@@H]1CCN(Cc2ccc(-c3ccccc3)cc2)C1 | -0.603 | -19.1 (active) | -3.27 (inactive) | -0.427 (inactive) | 0.425 (inactive) | -22.4 (active) | -20.5 (active) | -20 (active) | -2.16 | 0.0368 | 0.765 (inactive) | 0.479 | -1.89 | -4.9 (inactive) | -0.23 (inactive) | -0.0784 (inactive) |
| O=C1N(CCS(=O)(=O)c2ccccc2)c2ccccc2C[C@@]12COC(c1ccc(OCCCO)cc1)=N2 | -0.73 | 1.3 (inactive) | -0.756 (inactive) | 0.558 (inactive) | 0.603 (inactive) | 1.31 (inactive) | -0.0526 (inactive) | -0.726 (inactive) | -0.816 | 0.262 | 2.06 (inactive) | 0.861 | -1.39 | -4.69 (inactive) | -0.0621 (inactive) | -0.223 (inactive) |
